TGFb SMAD3 inh = TGF-b pathway inhibition | HepG2 CAGA-GFP TGF-b/SMAD3 reporter, GFP fluorescence, 18 h; TGF-beta stimulated, 500 pg/mL final | 1.2% of 410,000 active | Potency, µM (series often up to 46.1 µM), for inactives: at the highest dose activity, negative = inhibition, hits mostly inhibitors; further: on the % scale 0 is the no-effect control and ±100 the full control effect; nearly all actives have a fitted effect of over 65% in size
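Read-out: total well GFP (ex488/em500-530) summed from mean per-cell fluorescence. Cells: HEPG2 CAGA-GFP, 1% FBS DMEM, 18 h at 37 degrees C with 500 pg/mL final TGF-beta. Unstimulated wells served as the full-inhibition control; stimulated DMSO wells = 0%.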
HepG2 viability = counter-screen for TGF-b inhibitors: cytotoxicity in HepG2 cells. HepG2 CAGA-GFP viability, ATP luminescence, 18 h. Potency, µM (titrated, usually from 46.1 µM), without a hit: at the highest dose activity change, negative = cytotoxicity, most hits filed as cytotoxic. 0.76% of 410,000 active. AID 588856
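CellTiter-Glo luminescence gave cytotoxicity after 18 hours at 37 degrees C. The cells were HepG2 CAGA-GFP in 1% FBS DMEM, stimulated with 500 pg/mL TGF-beta after compound addition. %Activity was normalised to no-cell wells (complete cell-killing) and DMSO (no toxicity), and curves were fitted and classified.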
DT40 TDP1 CPT = growth inhibition of DT40 Tdp1-/-;hTDP1 cells with camptothecin (screen for TDP1 inhibitors); chicken DT40 Tdp1-/-;hTDP1 cells + 20 nM CPT, ATP luminescence, 48 h; 12% of 420,000 active; Potency, µM (top dose mostly 46.2 µM), for the others: at the highest dose activity change, negative = growth inhibition, actives largely listed as inhibitors; further: on the % scale 0 is the no-effect control and ±100 the full control effect; nearly all actives have a fitted effect of over 55% in size
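Chicken DT40 Tdp1-/- cells complemented with human TDP1, 400 cells/well, exposed to compounds plus 20 nM camptothecin for at least 48 h at 37 C; viability read as ATP content by CellTiter-Glo luminescence.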
S2 tox = viability counter-screen for ATXN expression inhibitors. S2 cells (HEK-293 line with an ATXN2-luciferase reporter) viability, CellTiter-Fluor protease fluorescence, 24 h. Potency, µM (doses to about 56.7 µM), usual class: cytotoxic. 0.49% of 400,000 active; further: nearly all actives have a fitted effect of over 40% in size
ATXN2 expr inh = inhibitors of ATXN2 expression; HEK-293 ATXN2-luciferase reporter, luminescence, 24 h; Potency, µM (titrated, usually from 57 µM), for inactives: at the highest dose activity change, negative = inhibition, actives largely listed as inhibitors; 0.72% of 360,000 active; AID 1745845; further: on the % scale 0 is the no-effect control and ±100 the full control effect; nearly all actives have a fitted effect of over 55% in size
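qHTS (up to 57 uM final) was run with 24 h compound exposure of reporter cells at 37 °C. Each well was multiplexed: SteadyGlo luminescence measured ATXN2-luciferase expression after a fluorogenic Gly-Phe-AFC viability readout (25 uM final).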
TDP1 cell noCPT = qHTS for Inhibitors of human tyrosyl-DNA phosphodiesterase 1 (TDP1): qHTS in cells in absence of CPT | DT40 Tdp1-/- hTDP1 cells, no CPT, ATP luminescence, 48 h | 15% of 420,000 active | Potency, µM (titrated, usually from 46.2 µM), for the others: top-dose activity change, negative = growth inhibition, usual class: inhibitors; further: on the % scale 0 is the no-effect control and ±100 the full control effect; nearly all actives have a fitted effect of over 55% in size
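Luminescent ATP content (CellTiter-Glo) served as the growth readout. Knockout chicken DT40 cells expressing human TDP1 were exposed to compounds without camptothecin for a minimum 48 hr at 37 °C.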
Active calls of the source: *; i = inactive; ? = inconclusive; nt = no result shown; [ ] = remark or other dose. Compounds with a hit are over-represented: about 17% of the library has one in this group of screens. The call rests on the fitted dose curve; in most records, active means well fitted curve in the direction sought with a large enough effect; inconclusive means small, poorly fitted or top-dose-only effect, or another doubt; inactive means no such curve, though single readings can be large; an effect the other way counts as inactive or inconclusive. Potency means the concentration at half of the fitted maximal effect.

SMILES | TGFb SMAD3 inh | HepG2 viability | DT40 TDP1 CPT | S2 tox | ATXN2 expr inh | TDP1 cell noCPT
Cc1ccc(S(=O)(=O)N2CCN(Cc3ccccc3)CC2)cc1 | -21% | -16% | -27% | i | 1% | -9%
COc1cc(C)c(CN2CCc3nnc(C(C)NC(=O)c4cc(F)ccc4F)n3CC2)cc1C (stereo not drawn) | nt | nt | 0% | i | nt | -2%
CC1CCN(c2oc(-c3ccc(COc4ccccc4)o3)nc2C#N)CC1 | 1% | -7% | 21µM* | i | -7% | 10µM*
Cc1ccc(NC(=O)c2c(C)oc3ccc(O)c(CN4CCOCC4)c23)cc1 | -7% | -10% | ? | i | 2% | ?
COc1ccc(S(=O)(=O)n2cnc3ccccc32)cc1 | -20% | 5% | -13% | i | -6% | -11%
Cc1ccc(S(=O)(=O)N2CC3C(=O)C[C@@H](c4ccccc4)N(S(=O)(=O)c4cccc(Cl)c4)C3CC2c2ccccc2)cc1 (stereo partly drawn) | nt | nt | ? | nt | nt | 23µM*
Cc1nn(CC(=O)Nc2ccccn2)c(C)c1Br | -8% | 0% | 8.2µM* | i | -5% | ?
O=C(NCC1CCCO1)C(c1ccccn1)N(Cc1ccccc1Cl)C(=O)CN1C(=O)c2ccccc2S1(=O)=O (stereo not drawn) | 1% | 6% | 22% | ? | 6% | -2%
CC(NC(=O)Cc1ccccc1)C1COc2ccccc2O1 (stereo not drawn) | 4% | 0% | 5% | i | 7% | 0%
Cc1ccc(Oc2ccccc2/C=C/C(=O)O)cc1 | 1% | 1% | -14% | i | 3% | -13%
O=C(NCc1ccc2c(c1)CCO2)Nc1ccccc1 | 0% | -58% | 15% | i | 15% | -14%
Cc1ccc(C(=O)c2coc3ccc(O)c(CN4CCN(C)CC4)c23)cc1 | ? | -31% | 13µM* | ? | -19% | 18µM*
Cc1ccc(-n2ncc3c(SCC(=O)NNC(=O)c4ccco4)ncnc32)cc1 | -11% | -11% | 18% | i | 10% | -16%
COc1ccc(C(=O)NCc2ccncc2)cc1S(=O)(=O)NCc1ccc(Cl)cc1 | 7% | 5% | -18% | i | -3% | 10%
COc1ccc(/C=N/NC(=O)c2ccn[nH]2)cc1COc1ccc(Cl)cc1 | ? | -28% | ? | ? | 3% | ?
Cc1noc(C)c1CSc1nc2ccccc2c(=O)n1-c1ccc(F)cc1F | 6% | -9% | 8.2µM* | i | -14% | 7.3µM*
Cc1ccc(-c2nn(C)c(=O)c3ccccc23)cc1S(=O)(=O)N1CCCC1 | 8% | -1% | 15µM* | i | 13% | ?
CCOc1ccccc1NC(=O)c1c(NCc2ccc(C)o2)sc2c1CCC(C)C2 (stereo not drawn) | 0% | -13% | -11% | i | 2% | -16%
COc1cc(S(=O)(=O)NCCOC23CC4CC(CC(C4)C2)C3)c(OC)cc1Cl | ? | 1% | 15µM* | i | -19% | 10µM*
Cc1cc(C)nc(SCC(=O)OC(C)C(=O)Nc2ccccc2)n1 (stereo not drawn) | 1% | 3% | 7% | i | -9% | -2%
O=C(Nc1cccc(Cl)c1)C1CC1c1ccccc1 (stereo not drawn) | -9% | -13% | 6% | i | -1% | -15%
Cc1cccc2sc(N(CCCN(C)C)C(=O)CN3C(=O)c4ccccc4C3=O)nc12 | -17% | -39% | ? | i | nt | ?
CCn1c(-c2ccccc2F)nc2cc(C(=O)N3CCCC(CO)C3)cc(NC(C)=O)c21 (stereo not drawn) | nt | nt | 1% | i | nt | 9%
CC1CCc2sc3ncnc(N4CCN(C)CC4)c3c2C1 (stereo not drawn) | -30% | 9% | ? | i | 2% | ?
Cc1nn2c(NCCN3CCOCC3)c3c(nc2c1-c1ccccc1)CCCC3 | 5% | -47% | 2.6µM* | i | ? | 5.8µM*
SMILES | TGFb SMAD3 inh | HepG2 viability | DT40 TDP1 CPT | S2 tox | ATXN2 expr inh | TDP1 cell noCPT
CN1CCN(c2ccc(NC(=S)NC(=O)c3cccc4c(Cl)cccc34)cc2)CC1 | -1% | -12% | 16µM* | i | -16% | ?
CCNc1ncc2nc(CCc3ccccc3)c(=O)n(Cc3cccc(OC)c3)c2n1 | nt | nt | -24% | nt | nt | -12%
O=C(CN1Cc2ccccc2OC(c2ccccc2)C1)NCc1cccnc1 (stereo not drawn) | nt | nt | -1%[9.04 µM] | i | nt | ?
Cn1ncc(Cl)c1C(=O)N1CCN(C(=O)c2ccco2)CC1 | -10% | -9% | -17% | i | 4% | 19%
O=C(Nc1ccc(C(=O)N2CCN(c3cccc(Cl)c3)CC2)cc1)c1nsc2ccccc12 | 28% | -37% | ? | i | 59% | 13µM*
CC(C)Oc1ccc(C(=O)N2CCC(c3nc4ccccc4o3)CC2)cc1 | ? | -3% | ? | nt | nt | 18µM*
CCOc1ccc(Cl)cc1S(=O)(=O)N1CCC(C(=O)NC2CC2)CC1 | -7% | -1% | -1% | nt | -3% | 4%
COc1ccc(/C=C/C(=O)c2c(O)cc(C)oc2=O)c(OC)c1 | 28% | -53% | ? | i | 95% | ?
Nc1ccc2c(c1)Cc1c(F)cccc1-2 | 45% | 14% | 11% | i | 68% | ?
COc1ccccc1NC(=O)COc1ccc(Br)cc1CNC1CCCC1 | 1% | -29% | ? | ? | -35% | ?
CCCN1CCN(CCCNC(=O)Cn2nc(C)n3c(cc4cc(F)ccc43)c2=O)CC1 | ? | 6% | -7% | i | 12% | -2%
CC(=O)Oc1ccc2nonc2c1OC(C)=O | -13% | -3% | 5.6µM* | nt | nt | 5.6µM*
CCc1ccc(S(=O)(=O)Nc2ccc3c(c2)n(C)c(=O)c(=O)n3C)cc1 | -19% | -25% | ? | i | 9% | 15µM*
Cc1ccc(/C=C2\SC(=S)N(CCC(=O)NNC(=O)c3cccnc3)C2=O)cc1 | 23% | -2% | 16µM* | ? | 9% | 9.2µM*

Source: PubChem BioAssay (National Center for Advancing Translational Sciences (NCATS))
